# PubChem BioAssay (Tox21)
# Records with an inconclusive call do not appear. Unmarked numbers belong to inactive results. Active and inactive are the calls of the source. Calls come from the whole dose curve.
# Assay: p53 small molecule agonists, cell-based qHTS assay: qHTS cell viability counter screen (AID 1963581); note: nearly all actives have a fitted effect of over 45% in size
# Settings: p53RE-bla HCT-116 viability, ATP luminescence, 16 h; series mostly up to 66 µM; activity change, negative = cytotoxicity: at the top concentration
# Method in brief: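 In the same plates used for the p53 bla reporter, HCT-116 cells given compounds for 16 h at 37 C received CellTiter-Glo; luminescence was recorded 30 min later at room temperature.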
# % is set by controls: 0 for no effect and ±100 for the full control effect.
Structure (SMILES),"activity change, negative = cytotoxicity",Potency
CC(C)[N+](C)(CCC(C(N)=O)(c1ccccc1)c1ccccc1)C(C)C,-13.2% [at 30.3 µM],
O=C(Cl)CCl,-5.46%,
COC(=O)c1ccccc1N,,inactive
CN(C)NC(=O)CCC(=O)O,,inactive
CN(C)C(=O)C(c1ccccc1)c1ccccc1,,inactive
ClCc1ccccn1,,inactive
CCCOC(=O)c1ccccc1C(=O)OCCC,,inactive
Cc1ccc(N)c(N)c1,,inactive
N#CC1(N=NC2(C#N)CCCCC2)CCCCC1,17.4%,
C=C(C)C(=O)OCC(CC)CCCC (stereo not given),,inactive
O=C(CCN1CC1)OCC(CO)(COC(=O)CCN1CC1)COC(=O)CCN1CC1,10%,
CCCCOC(=O)c1ccccc1C(=O)OCCCC,,inactive
CC(O)CN(CC(C)O)CC(C)O (stereo not given),,inactive
CN(N=O)C(N)=O,6.85%,
CCOC(=O)c1cncn1C(C)c1ccccc1 (stereo not given),-10.5% [at 30.3 µM],
CCN(CC)c1ccccc1,,inactive
CCOc1nc(F)cc2nc(S(=O)(=O)Nc3c(Cl)cccc3Cl)nn12,-0.469%,
O=[N+]([O-])c1ccccc1O,,inactive
Nc1ccc(N=Nc2ccc(-c3ccc(N=Nc4c(S(=O)(=O)O)cc5cc(S(=O)(=O)O)c(N=Nc6ccccc6)c(O)c5c4N)cc3)cc2)c(N)c1,6.96% [at 30.3 µM],
c1ccc(P(c2ccccc2)c2ccccc2)cc1,,inactive
CCCCCBr,-3.45%,
c1ccc2c(c1)sc1ccccc12,-2.27%,
COc1ccc2c3c1O[C@H]1[C@H](O)CC[C@H]4[C@@H](C2)N(C)CC[C@@]341,9.38%,
CN(C)CCc1c[nH]c2cccc(OP(=O)(O)O)c12,2.31%,
CC(Cl)C(=O)O (stereo not given),2.48%,
